# Laboratory results taken from PubChem BioAssay (NCI).
# This is part of a sample that, as a whole, favours compounds with a hit. Of some 83,000 tested, about 20% had one in any assay.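 The test compound was applied at a single concentration to cells in 96-well plates for 48 hours, and percent growth was recorded.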 Values without a mark were called inactive. Activity calls are given as the source filed them. How the source made its calls: active means growth percent below 10; inactive means the rest.
# Experiments:
# Test in all cases: NCI-60 one-dose screen, 48 h (100 = growth as untreated, 0 = no growth, -100 = all killed)
# Conditions in all cases: 10 µM unless noted
# [1] = system: SK-MEL-2 melanoma
# [2] = system: EKVX NSCLC
# [3] = system: SN12C renal
# [4] = system: UO-31 renal
# [5] = system: TK-10 renal
# [6] = system: ACHN renal
# [7] = system: CAKI-1 renal
# [8] = system: HL-60(TB) leukemia
# [9] = system: CCRF-CEM leukemia
# [10] = system: MOLT-4 leukemia
# [11] = system: SR leukemia
# [12] = system: RPMI-8226 leukemia
# [13] = system: OVCAR-8 ovarian
# [14] = system: OVCAR-5 ovarian
# [15] = system: OVCAR-4 ovarian
# [16] = system: SK-OV-3 ovarian
# [17] = system: IGROV1 ovarian
# [18] = system: OVCAR-3 ovarian
# [19] = system: HS 578T breast
SMILES,growth [1],growth [2],growth [3],growth [4],growth [5],growth [6],growth [7],growth [8],growth [9],growth [10],growth [11],growth [12],growth [13],growth [14],growth [15],growth [16],growth [17],growth [18],growth [19]
Fc1cccc(NCOOC2(OOCNc3cccc(F)c3)CCCCC2)c1,91.7%,93.8%,103%,-58.2% (active),90.8%,95%,52.3%,88.3%,84.1%,97.6%,31.5%,99.6%,96.8%,96.2%,98.5%,103%,40.1%,99.3%,104%
CCc1ccccc1[C@@H]1C[C@]2(C)CCO[C@@H]2OO1,115%,105%,98.7%,91.5%,96.9%,104%,96.5%,109%,94.1%,105%,–,100%,96%,109%,96.3%,107%,108%,113%,101%
Cc1cccc(N2CCN(C(C)C#N)CC2)c1 (configuration not stated),104%,100%,103%,84%,119%,104%,95%,94.2%,107%,106%,98.2%,104%,106%,103%,114%,102%,108%,109%,96.3%
CC1=C(CN)C2=C(C)C3(CC3)[C@@](C)(O)C(=O)C2=C1,98.5%,102%,90.2%,90.3%,102%,97.3%,94.7%,88.2%,110%,96.7%,–,114%,84.2%,97.9%,93.2%,102%,94.8%,101%,86%
COC(=O)[C@@H](C)C[C@H](Cc1ccccc1)NC(=O)c1nc([C@@H](C[C@H](C(C)C)N(C)C(=O)[C@@H](NC(=O)[C@H]2C[C@H](O)CCN2C)C(C)C)OC(C)=O)sc1C(C)C,12.4%,35.2%,7.67% (active),12.5%,27.5%,10.8%,23.8%,-42.3% (active),4.78% (active),11%,3.04% (active),-4.65% (active),10.6%,33.4%,35.6%,2.1% (active),10.2%,2.66% (active),6.61% (active)
COC(=O)[C@@H](C[C@H](Cc1ccccc1)NC(=O)c1csc([C@@H](C[C@H](C(C)C)N(C)C(=O)[C@@H](NC(=O)[C@H]2CCCCN2C)C(C)C)OC(C)=O)n1)NC(=O)OCc1ccccc1,-10.4% [9.5 µM] (active),51.5% [9.5 µM],15% [9.5 µM],27.3% [9.5 µM],45.2% [9.5 µM],16.4% [9.5 µM],35.1% [9.5 µM],-40.2% [9.5 µM] (active),6.42% [9.5 µM] (active),11.8% [9.5 µM],-23.3% [9.5 µM] (active),-9.01% [9.5 µM] (active),13.3% [9.5 µM],42.2% [9.5 µM],46.2% [9.5 µM],12.4% [9.5 µM],13.2% [9.5 µM],-23.7% [9.5 µM] (active),12.9% [9.5 µM]
C[C@]12CCc3sc(-c4cccc(F)c4)nc3C1=CC[C@@H]1[C@@H]2CC[C@]2(C)C(=O)CC[C@@H]12,32.1%,68.3%,42.9%,1.08% (active),24%,11.9%,36.9%,34.2%,15.8%,5.82% (active),5.11% (active),-2.88% (active),28.5%,87.2%,65.1%,17.9%,0.597% (active),7.89% (active),27.4%
CCC1CC(O)c2c(O)c3c(c(O)c2C1O)C(=O)c1cccc(O)c1C3=O (configuration not stated) (tested in a mixture with another compound),-63% (active),-4.25% (active),0.851% (active),-32.9% (active),-13.7% (active),-18.1% (active),0.243% (active),-45.5% (active),-21.5% (active),-23.3% (active),-0.491% (active),-35.8% (active),–,-78.2% (active),-21.6% (active),11.1%,-53.5% (active),-12% (active),–
O=[N+]([O-])c1cnc[nH]1,102%,109%,103%,94.8%,111%,118%,99%,134%,103%,114%,117%,–,109%,108%,114%,110%,127%,112%,106%
Cc1cnc(/C=C/C(=O)O)cc1-c1cc2c(cc1C)C(C)(C)CCC2(C)C,74.4%,46%,90.5%,68.4%,113%,81.7%,79%,63.3%,85%,85.5%,66%,50.4%,89.5%,104%,85.4%,84.4%,94.4%,57.8%,69.9%
CCC(C)(C)[C@H](NC(=O)[C@H]1CCCCN1C)C(=O)N(C)[C@H](C[C@@H](OC(C)=O)c1nc(C(=O)N[C@@H](Cc2ccccc2)C[C@H](C)C(=O)O)cs1)C(C)C,21.9%,52.6%,17.5%,32.9%,35.1%,11.4%,29%,-8.72% (active),2.41% (active),15.5%,6.11% (active),7.76% (active),14.2%,42.5%,40.4%,38.1%,17.5%,5.97% (active),13.3%
C[C@]12CC[C@H]3[C@@H](C[C@@H]4SC(Nc5ccccc5)=N[C@@]45CC(O)CC[C@]35C)[C@@H]1CCC2O (some centres not stated),51.7%,73.2%,10.1%,26.1%,65%,36.8%,49%,15.7%,0.738% (active),6.79% (active),8.06% (active),-32.3% (active),-8.95% (active),92.2%,64.1%,89.6%,11.2%,-31.6% (active),3.65% (active)
COP(=S)(N1CC1)N1CC1,103%,106%,112%,84.3%,110%,103%,93.6%,106%,105%,101%,–,104%,135%,95.9%,111%,110%,106%,–,121%
ClCCN(CCCl)c1nc(Cl)c(C2CC(c3ccccc3)=NN2c2cc(Cl)cc(Cl)c2)s1 (configuration not stated),103%,101%,95.2%,89.6%,109%,96.1%,83.4%,105%,102%,101%,112%,108%,100%,102%,96.9%,105%,101%,103%,102%
O=[N+]([O-])/C=C\c1ccc(Cl)c(Cl)c1,84%,91.8%,77.5%,35.4%,82.7%,78.4%,84.7%,34.6%,33.6%,37.1%,7.87% (active),-2.51% (active),66.1%,106%,84.4%,–,92.7%,44.6%,17%
